Screens deposited in PubChem by National Center for Advancing Translational Sciences (NCATS).
p53 reactivation: re-activators of mutant p53. 320,000 compounds, 0.063% hits. H1299 p53-A138V BP100-luciferase reporter, luminescence, 24 h. Potency, µM (titrated, usually from 92.2 µM), usual class: activators; further: nearly all actives have a fitted effect of over 45% in size
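H1299 (p53-null), stable ts p53-A138V + BP100-Luc; 1000 cells/well, Opti-MEM/10% FBS; cpd 4 pt, 1:5; 24 h, 37 deg C, 5% CO2; detection reagent 10 min RT; luminescence.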
ELG1 genotox: genotoxicity induction in ELG1-luciferase HEK293T cells; HEK293T ELG1-luciferase reporter, luminescence, 16 h; Potency, µM (series often up to 46 µM), usual class: activators; 330,000 compounds, 1.3% hits; AID 504466; further: nearly all actives have a fitted effect of over 60% in size
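DMSO vehicle served as control against compound-treated ELG1-luciferase HEK293T cells; exposure lasted 16 hr at 37 °C and 5% CO2, followed by ONE-Glo luminescence detection after 30 min.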
Rab9 promoter act: activators of Rab9 promoter. AID 485297. Huh7 Rab9 promoter-luciferase reporter, luminescence, 24 h. Potency, µM (titrated, usually from 9.22 µM), hits mostly activators. 320,000 compounds, 2.8% hits; further: nearly all actives have a fitted effect of over 60% in size
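Quantitative HTS format; Huh7 Rab9-luciferase reporter cells (1500/well) receive compound 2 h post-plating, incubate 24 h at 37 °C, then get luciferase reagent for 10 min before luminescence reading.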
SMN2 splice enh: increases expression of the SMN2 splice variant. 210,000 compounds, 2.8% hits. HEK293 SMN2-luciferase splicing reporter, luminescence, 30-36 h. Potency, µM (top dose mostly 46.1 µM), actives largely listed as activators. AID 1458; further: nearly all actives have a fitted effect of over 55% in size
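qHTS luciferase splicing reporter: luminescence rises when SMN2 exon 7 is included in transfected HEK293 cells. Compound exposure lasted 30-36 h at 37C, with 4.5 mM final sodium butyrate as control, followed by a ONE-Glo read.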
FLuc counter: inhibits or activates purified firefly luciferase, miR-21 counter-screen; purified FLuc, Km substrates, luminescence inhibition; 360,000 compounds, 6.9% hits; Potency, µM (highest dose often 57.5 µM), actives largely listed as inhibitors; AID 588342; P08659; further: nearly all actives have a fitted effect of over 55% in size
Target sequence (P08659 whole entry, looked up): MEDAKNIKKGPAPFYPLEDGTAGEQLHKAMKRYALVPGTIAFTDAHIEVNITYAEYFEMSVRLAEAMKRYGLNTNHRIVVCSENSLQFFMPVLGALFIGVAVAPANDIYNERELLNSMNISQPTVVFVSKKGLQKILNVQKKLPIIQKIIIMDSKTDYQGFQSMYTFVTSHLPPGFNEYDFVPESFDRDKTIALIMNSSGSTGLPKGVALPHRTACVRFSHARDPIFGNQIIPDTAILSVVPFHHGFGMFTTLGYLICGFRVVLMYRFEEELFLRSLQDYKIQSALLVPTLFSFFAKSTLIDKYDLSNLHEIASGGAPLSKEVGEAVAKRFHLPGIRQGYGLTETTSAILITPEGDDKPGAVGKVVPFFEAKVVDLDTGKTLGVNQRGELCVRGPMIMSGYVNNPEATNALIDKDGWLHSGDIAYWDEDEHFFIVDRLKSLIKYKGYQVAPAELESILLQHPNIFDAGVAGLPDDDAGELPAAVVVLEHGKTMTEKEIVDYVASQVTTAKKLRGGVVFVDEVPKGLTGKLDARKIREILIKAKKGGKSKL
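Purified P. pyralis luciferase (10nM final) with 10uM D-luciferin and 10uM ATP (Km levels) in 50mM Tris acetate pH 7.5, 10mM Mg acetate, 0.01% Tween-20, 0.05% BSA; qHTS 6-point titration, ~60 µM downward; luminescence read.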
NPC1 prom act: activators of NPC1 promoter. Huh7 NPC1 promoter luciferase reporter, 24 h. Potency, µM (series often up to 9.22 µM), most hits filed as activators. AID 485313. 320,000 compounds, 2.4% hits; further: nearly all actives have a fitted effect of over 60% in size
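Luminescence read-out of NPC1 promoter-driven luciferase in stably transfected Huh7 cells; compounds delivered in DMSO and left 24 h at 37C, 5% CO2, qHTS titration format.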
Hits are given with their value; – = inactive; ? = inconclusive; · = not tested or not shown; [ ] = another dose, or the depositor's remark. Most compounds without a hit are left out; they make up all but 7.3% or so of the library. The call rests on the fitted dose curve; in most records, active means well fitted curve in the direction sought with a large enough effect; inconclusive means small, poorly fitted or top-dose-only effect, or another doubt; inactive means no such curve, though single readings can be large; an effect the other way counts as inactive or inconclusive.

SMILES	p53 reactivation	ELG1 genotox	Rab9 promoter act	SMN2 splice enh	FLuc counter	NPC1 prom act
Cc1ccsc1/C=N/NC(=O)c1sccc1C	?	?	3.2µM	11µM	5.4µM	2.5µM
COc1ccc(C(=O)/C=C/Nc2cccc(O)c2)cc1	?	1.46µM	?	?	0.379µM	–
Cc1cc(C)n2cc(-c3ccc(Cl)cc3)c(C(=O)O)c2n1	–	16µM	2.5µM	13µM	?	2.8µM
COc1ccc(C(=O)Oc2ccc3ccc(=O)oc3c2)cc1OC	–	–	–	·	–	–
O=C(O)c1cc(NN=Nc2ccc(Br)cc2)cc([N+](=O)[O-])c1	–	–	–	·	?	–
CCC(C)Cn1c(/C=C/c2ccccc2)nc2ccccc21 (stereo unspecified)	·	·	·	–	6.7µM	·
O=C(NNC(=O)c1cc2ccccc2cc1O)c1cccs1	?	?	3.5µM	·	12µM	3.2µM
Cc1ccc(Cn2ccc(NC(=O)c3cc(-c4ccc(F)cc4)on3)n2)cc1	–	–	–	–	–	–
CCOC(=O)C(=O)Nc1ccc(F)cc1	–	–	–	–	–	–
CCOC(=O)Cc1csc(NC(=O)c2ccc(C)cc2)n1	–	–	–	·	10.7µM	–
CC1Cc2ccccc2N1C(=O)c1ccc2c(c1)nnn2C (stereo unspecified)	–	–	–	–	–[2.3 µM]	–
CC(C)c1ccc(S(=O)(=O)c2cnc(SCC(=O)Nc3ccc4c(c3)OCCO4)[nH]c2=O)cc1	·	·	·	–	10.7µM	·
CCOc1ccc(C(=O)CSc2nnc3ccccn23)cc1	?	21µM	1.1µM	–	3µM	2µM
CCOC(=O)Cc1csc(NC(=S)NC(=O)c2ccccc2Br)n1	–	–	–	·	21.3µM	–
CC(C)(C)NC(=O)CSc1nc(-c2ccc(F)cc2)cs1	–	?	2µM	14µM	6.7µM	3.5µM
Nc1nc(-c2cc3ccccc3o2)cs1	?	?	2µM	·	4.3µM	2.2µM
COc1ccc(C(=O)NCCC2=CCCCC2)cc1	?	1.46µM	0.316µM	2.51µM	0.849µM	0.355µM
CC(C)(c1ccccc1)c1ccc(OCc2ccc(C(=O)O)o2)cc1	–	?	1.1µM	·	27µM	2.8µM
COc1ccccc1-c1nc(S(=O)(=O)c2ccccc2)c(N2CCC(C)CC2)o1	·	·	·	–	–	·
CCOC(=O)c1ccc(CN(Cc2ccccc2C)S(=O)(=O)c2ccc(F)c(C)c2)cc1	·	·	·	·	–	·
O=C(Nc1ccc2ccccc2n1)C1CCCCC1	?	?	0.79µM	·	6µM	1.1µM
Cc1ccsc1C(=O)NCCc1nnc2ccccn12	?	?	2.51µM	·	?	?
CC(=O)COc1ccc2c(C)c(-c3ccccc3)c(=O)oc2c1	–	–	3.2µM	–	17µM	?
Cc1ccc(Cl)cc1N1CCN(S(=O)(=O)c2cn(C)c(C)n2)CC1	·	·	·	·	–	·
Cc1ccc(/C=N/c2sc3c(c2C(N)=O)CCCC3)o1	–	–	3.98µM	?	10.7µM	?
SMILES	p53 reactivation	ELG1 genotox	Rab9 promoter act	SMN2 splice enh	FLuc counter	NPC1 prom act
C=C(C)CSc1nncn1/N=C/c1ccc(OC)cc1	?	?	3.98µM	?	12µM	?
CCCc1cc(NCc2ccccn2)n2c(nc3ccccc32)c1C#N	–	–	–	–	11µM	–
CC(=O)Nc1ccc(C2=NNC(=NCC3CCCO3)SC2)cc1 (stereo unspecified)	–	–	–	·	–	–
COc1ccc(C(=O)c2ccc(CC(=O)O)s2)cc1	–	–	–	–	12µM	–
COc1cc(/C=C/C(=O)O)ccc1OCc1cnc(Cl)s1	–	–	–	–	–	–
COc1ccc(Cn2ccnc2SCC(=O)Nc2ccc(C)cc2C)cc1	·	·	·	·	–	·
CCc1ccc(S(=O)(=O)c2cn(Cc3ccccc3)c3cc(F)c(F)cc3c2=O)cc1	·	·	·	–	–	·
Cc1ccc(NC(=S)NCCC2=CCCCC2)cc1	?	–	3.5µM	20µM	?	?
